Most compounds without a hit are left out; they make up all but 13% or so of the library.
FMDV antiviral = High Throughput Screening for Foot and Mouth Disease Virus Antivirals; FMDV antiviral cell-based qHTS; Potency, µM (series often up to 57.9 µM), without a hit: at the highest dose activity change, negative = inhibition, actives largely listed as inhibitors; 410,000 tested, 1.2% active; AID 1159524, 2015; calls by dose curve; tested in HEK293T cells; also: read-out not given here; potency is read from the fitted curve at half-maximal effect; % is scaled to controls: 0 for no effect and ±100 for the full control effect; nearly all actives have a fitted effect of over 45% in size
Shiga inhibitor = A qHTS for Small Molecule Inhibitors of Shiga Toxin | Vero cells, Shiga toxin protein synthesis inhibition reporter | inhibition, % at 38.7 µM | 290,000 tested, 9.2% active | AID 2315, 2010; in the data active = inhibition mostly above about 28%, no sharp cut-off; inactive = mostly below about 43%; also: 0% is about no effect
HCV inhibitor = qHTS Assay for Inhibitors of Hepatitis C Virus (HCV); AID 651820, 2012; 340,000 tested, 3.4% active; Huh7.5.1 HCVcc-Cre infection, luciferase reporter, 44 h; Potency, µM (highest dose often 41.8 µM), inactives show at the top dose activity change, negative = inhibition, most hits filed as inhibitors; active = well fitted inhibition curve with a large enough effect; inconclusive = small, poorly fitted or top-dose-only effect, or another doubt; inactive = no such curve, though single readings can be large or run the other way; also: potency is read from the fitted curve at half-maximal effect; % is scaled to controls: 0 for no effect and ±100 for the full control effect
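Cells (1,000/well) were plated 4 h before compound, then infected with HCVcc-Cre virus (~0.5 moi). After 44 h further culture, infection was read as luciferase luminescence following a 15 min substrate incubation at room temperature.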
Cycloheximide cs = Cycloheximide Counterscreen for Small Molecule Inhibitors of Shiga Toxin. cell reporter, cycloheximide protein synthesis inhibition counterscreen. max response, %. 300,000 tested, 12% active; in the data active = max response mostly above about 13%, no sharp cut-off; inactive = mostly below about 14%; also: read at 38.3 µM for the half of the compounds with a filed dose; 0% is about no effect
Lassa entry inh = qHTS for Inhibitors of binding or entry into cells for Lassa Virus. Lassa virus pseudotype entry inhibition, cell reporter. Potency, µM (doses to about 37.9 µM), for the others: at the top dose activity change, negative = inhibition, usual class: inhibitors. 300,000 tested, 1.2% active; calls by dose curve; tested in HEK293 cells; also: potency is read from the fitted curve at half-maximal effect; % is scaled to controls: 0 for no effect and ±100 for the full control effect; nearly all actives have a fitted effect of over 50% in size
MARV entry inh = qHTS for inhibitors of binding or entry into cells for Marburg Virus; Marburg virus pseudotyped entry inhibition, cell reporter; Potency, µM (top dose mostly 37.8 µM), for the others: at the highest dose activity change, negative = inhibition, actives largely listed as inhibitors; 300,000 tested, 1.8% active; calls by dose curve; tested in HEK293 cells; also: potency is read from the fitted curve at half-maximal effect; % is scaled to controls: 0 for no effect and ±100 for the full control effect
* marks the source's active call; other numbers are inactive results; ? = inconclusive; . = no result given; ! = repeats disagree; [ ] = remark or other dose.

SMILES	FMDV antiviral	Shiga inhibitor	HCV inhibitor	Cycloheximide cs	Lassa entry inh	MARV entry inh
CC(NC(=O)COc1ccc(S(=O)(=O)N2CCCC2)cc1)c1ccccc1 (centres undefined)	2%	-5	21%	-5	-7%	8%[46.1 µM]
O=S(=O)(c1ccc(N2CCN(Cc3ccc4c(c3)OCO4)CC2)nc1)N1CCOCC1	.	32	.	-2	.	.
O=C(N/N=C/c1cc(Br)c(Br)o1)c1cc2ccccc2o1	4%	-21	-26%	1	?	?
O=C(N/N=C\c1ccc2c(c1)OCO2)c1ccc(Cn2cc(Br)c([N+](=O)[O-])n2)o1	8%	29	-2%	9	5%[46.1 µM]	0%[46.1 µM]
COc1ccc(C(=O)N2CCCC(CCC(=O)NCc3ccccc3F)C2)c(OC)n1 (centres undefined)	3%	8	-7%	23*	7%[46.1 µM]	-9%[46.1 µM]
CC(C)(C)c1ccc(C(=O)NC(=O)COC(=O)CCS(=O)(=O)c2ccccc2)cc1	15%	.	-3%	.	0%	21%
COc1ccc(/C=C2\SC(=S)N(CCCC(=O)NNC(=O)c3ccccc3O)C2=O)cc1	4.5µM*	-8	?	1	2.2µM*	?
N#C/C(=C/c1ccc(N2CCCCC2)o1)C(=O)Nc1ccc(Cl)cc1	48%	76*	?	35*	?	3%
CCOc1ccc(C=NNC(=O)c2ccc(-n3cnnn3)cc2)cc1	-8%	.	-5%	.	.	.
O=C(Cc1cccc(NC(=O)C2CCN(C(=O)C3CCCC3)CC2)c1)Nc1cccc(C(=O)N2CCCC2)c1	-23%	.	-17%	.	.	.
COc1ccc(-n2ccc(-c3nn(-c4cccc(C(F)(F)F)c4)ccc3=O)n2)cc1	-32%	-14	?	0	-9%	-30%
Cc1ccc(-c2cc3nc(C)cc(NCc4ccco4)n3n2)cc1	65%	59*	.	55*	40%[14.3 µM]	?
C/C(=N\NC(=O)c1ccc(N)cc1)C1CC1	-10%	39*	2%	40*	?	25%[46.1 µM]
Cn1c(/C(C#N)=C/c2ccncc2)nc2ccccc21	16µM*	18	-2%	7	.	.
O=C(COC(=O)c1cccc(N2C(=O)C3CC=CCC3C2=O)c1)c1ccccc1 (centres undefined)	8%	55*	6%	27*	-18%	?
Cc1occc1-c1nnc(SCC(=O)c2ccccc2)n1CC1CCCO1 (centres undefined)	9%	31	?	20*	15%	0%
CCc1ccc(OCC(=O)NNC(=O)c2cnccn2)c(Br)c1	31%	39*	1%	18*	.	.
O=CNc1ccc2c3c(cccc13)-c1ccccc1-2	53%	.	2.8µM*	.	-3%	14%
O=C(NNc1nc2c(F)cccc2s1)c1cc(=O)c2ccccc2o1	30%	13	-2%	13	.	.
Cc1ccc(NC(=O)N2CCN(C(=O)c3ccco3)CC2)cc1Cl	-1%	-5	19%	-4	0%	0%
COc1ccc(N(C(=O)c2ccn[nH]2)C(C(=O)NC(C)(C)C)c2ccc(F)cc2)cc1 (centres undefined)	12%	-17	17%	-2	1%	17%
Cc1ccccc1-c1nnc(SCC(=O)N(C)C2CCCCC2)o1	9%	.	.	.	3%[46.1 µM]	8%[46.1 µM]
COc1ccccc1CNC(=O)C(=O)Nc1nccs1	42%	50	2%	-2	9%	1%[46.1 µM]
Cc1[nH]c2ccc(F)cc2c(=O)c1SC(F)(F)C(F)C(F)(F)F (centres undefined)	-21%	-12	?	-2	-28%	-14%
CN1CCN(/C=C2\SC(=S)NC2=O)CC1	-12%	-50	10%	-7	-1%	-2%
SMILES	FMDV antiviral	Shiga inhibitor	HCV inhibitor	Cycloheximide cs	Lassa entry inh	MARV entry inh
CNS(=O)(=O)c1cccc(C(=O)OCC(=O)Nc2nc(OC)cc(OC)n2)c1	9%	.	6%	.	-25%	?
O=C(COc1ccccc1)Nc1cccc(-c2nnc(-c3ccccc3)o2)c1	-8%	72*	?	20*	-22%	19%[46.1 µM]
O=C(CSc1c2c(nc3cc(Cl)ccc13)CCCC2)NCCN1CCOCC1	?	-14	-21%	-1	13%[46.1 µM]	?
N=C1C(c2ccccc2)=C(O)CN1Cc1ccco1	-3%	9	6%	2	6%	10%
CC(C)=CCC[C@H](C)C[C@@H]1CC2=C(C(=O)OC(C)(C)O2)[C@H](c2ccc(F)cc2)O1	-27%	.	.	.	.	.
Nc1nc(-c2ccccc2)cn1N	23%	28	16%	23	17%	18%
CCCCc1ccc(NC(=O)N[C@@H](CC(C)C)C(=O)O)cc1	-10%	-5	4%	10	.	.
Cc1ccc(N2C(=O)C3CCC(C)(C2=O)C3(C)C)cc1 (centres undefined)	5%	7	-2%	-2	-17%	-9%
O=C(N/N=C/c1ccc2nccnc2c1)c1ccccc1O	.	24	.	15*	.	.
Cc1ccc(NC(=O)c2scc3c2CCCC3)cc1	68%	73*	5%	54*	?	?
Cc1cc(N2CCN(C(=O)c3ccco3)CC2)n2nc(-c3cccc(Cl)c3)cc2n1	?	46	10µM*	-3	26µM*	16µM*
CN(C)c1ccc(C(=O)c2ccccc2C(=O)O)cc1[N+](=O)[O-]	-16%	4	15%	-2	0%[46.1 µM]	15%[46.1 µM]
Cc1cc(C)n(CCC(=O)N/N=C/c2ccc(O)cc2O)n1	0%	-9	?	-5	?	13µM*
CC(C)c1ccc(NC(=O)C(Cc2ccccc2)NS(=O)(=O)c2ccc3c(c2)oc(=O)n3C)cc1 (centres undefined)	-10%	.	.	.	-15%[46.1 µM]	13%[46.1 µM]
O=C(COc1ccccc1-c1ccccc1)N/N=C/c1ccc2ccccc2c1	-12%	-1	?	-1	1.8µM*	?
c1ccc(-c2ccc(C3=Nn4c(Cn5nnc6ccccc65)nnc4SC3)cc2)cc1	?	-23	-65%	-1	11µM*	?
Brc1ccc(-c2csc(-c3c[nH]c4ccccc34)n2)cc1	29%	86*	6.3µM*	34*	-7%	?
Cc1nn(-c2cccc(Cl)c2)nc1C(=O)Nc1cccc(C(=O)NC2CC2)c1	?	.	10µM*	.	.	.
COCc1nc2oc3ccc(F)cc3c(=O)c2cc1C(=O)OC	65%	3	0%	14	18%	?
CCOC(=O)[C@]12CCCC=C1N(CCC1=CCCCC1)C(=O)[C@H](CC(=O)N1CCN(C(=O)C3CC3)CC1)C2	-7%	.	.	.	.	.
C=C(C)CSc1nnc(-c2cccc(Cl)c2)n1N	76%	111*	-9%	42*	?	13%
Cc1ccc(-c2nc3ccccc3c(=O)n2CCCN2CCOCC2)cc1	20%	54*	11%	15	-4%	1%
COC(=O)c1ccccc1NC(=O)Oc1ccc(F)cc1	24%	-18	1%	-1	2%	12%
COc1ccc(CNC(=O)c2[nH]c(C(F)(F)F)nc2-c2ccccc2)cc1	-19%	.	.	.	.	.
CC(=O)N1CCC(N(CCN2CCOCC2)C(=O)Nc2ccc(Cl)c(Cl)c2)CC1	50%	.	2%	.	.	.
c1ccc(N2CCN(c3ncnc4[nH]ncc34)CC2)cc1	?	.	.	.	0%[46.1 µM]	.
